Assay [1] in a line: antimalarial activity against Dd2 strain (AID 2302;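 active = growth inhibition above 50% at the single 2 µM test dose, taken to imply half-maximal potency below 2 µM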;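 also: 0% = DMSO untreated growth and 100% = chloroquine plus artemisinin killed control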). Particulars: P. falciparum Dd2 in RBCs, LDH growth readout, 72 h; at 2 µM; active compounds read high.
Assay [2] can be described thus: human hepatoma cell viability loss – ATP luminescence, cytotoxicity control for P. falciparum antimalarial project, primary screen (AID 2303;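 active = inhibition above 50%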;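 also: 0% = DMSO wells and 100% = digitonin-killed cells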). Particulars: HepG2 viability, 24-48 h, at 10 µM, active compounds read high.
Assay [3] addresses L-lactate dehydrogenase (Plasmodium falciparum (isolate CDC / Honduras)) (UniProt Q27743). Nature of the assay: PfLDH activity inhibition – cell lysate, 3D7 strain, counter-screen for P. falciparum growth inhibition project (AID 2304).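 Also: 0% = vehicle and 100% = reference inhibitor.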 Particulars: P. falciparum 3D7 crude extract, LDH APAD/NBT absorbance; at 2 µM; active compounds read high.
A short description of assay [4]: inhibition of 3D7 malaria parasite growth – strain 3D7 (AID 2306).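 Also: 0% = DMSO wells and 100% = chloroquine plus artemisinin control wells.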 Particulars: P. falciparum 3D7 erythrocytic growth, LDH absorbance, 72 h; at 2 µM; active compounds read high.
Assay [5] concerns the target Calcium-dependent protein kinase 1 (Plasmodium falciparum (isolate 3D7)) (UniProt P62344). Nature of the assay: PfCDPK1 kinase inhibitors, biochemical, TCAMS library (AID 1159585; cut-off not given, nearly all actives have IC50 up to about 0.98 µM;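 also: inhibitors leave more ATP so luminescence rises with inhibition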). Particulars: recombinant PfCDPK1, Kinase-Glo ATP depletion luminescence.
Assay [6] concerns the target Plasmodium falciparum protein kinase 6 (PK6, PF3D7_1337100) (UniProt Q8IDW1). Nature of the assay: PfPK6 kinase inhibitors, biochemical, TCAMS library (AID 1159586). Particulars: recombinant PfPK6, Kinase-Glo ATP depletion luminescence.
The target in assay [7] is Protein kinase 7 (PK7), Plasmodium falciparum 3D7 (PF3D7_0213400) (UniProt Q7YTF7). The assay is described as follows: inhibition of Plasmodium PK7 catalytic activity – biochemical, TCAMS antimalarial set, Kinase-Glo luminescence (AID 1159587). Particulars: recombinant PfPK7, Kinase-Glo ATP depletion luminescence.
The target of assay [8] is Calcium-dependent protein kinase 4 (Plasmodium falciparum (isolate 3D7)) (UniProt Q8IBS5). Nature of the assay: PfCDPK4 kinase inhibitors, biochemical, TCAMS library (AID 1159588; cut-off not given, nearly all actives have IC50 up to about 0.91 µM). Particulars: recombinant PfCDPK4, Kinase-Glo ATP depletion luminescence.

A number with no mark means an inactive call. For some assays here: Measured potencies and affinities stand elsewhere. Activity calls are given as the source filed them. Unless noted, no rule for the calls is given here.

Calcium-dependent protein kinase 1 (Plasmodium falciparum (isolate 3D7)), sequence (P62344 whole entry, looked up): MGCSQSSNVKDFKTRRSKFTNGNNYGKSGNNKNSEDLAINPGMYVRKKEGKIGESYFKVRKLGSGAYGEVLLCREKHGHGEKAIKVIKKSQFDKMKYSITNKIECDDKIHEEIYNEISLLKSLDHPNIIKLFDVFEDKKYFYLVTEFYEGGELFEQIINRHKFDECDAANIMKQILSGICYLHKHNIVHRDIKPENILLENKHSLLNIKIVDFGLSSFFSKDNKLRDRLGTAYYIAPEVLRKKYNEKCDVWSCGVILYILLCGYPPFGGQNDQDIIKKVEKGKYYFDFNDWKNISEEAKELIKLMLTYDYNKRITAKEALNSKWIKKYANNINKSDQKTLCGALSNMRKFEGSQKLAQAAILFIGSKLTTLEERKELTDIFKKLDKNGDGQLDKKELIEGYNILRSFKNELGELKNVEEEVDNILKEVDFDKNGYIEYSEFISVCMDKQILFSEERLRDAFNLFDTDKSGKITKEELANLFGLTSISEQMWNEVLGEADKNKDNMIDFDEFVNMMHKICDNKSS
L-lactate dehydrogenase (Plasmodium falciparum (isolate CDC / Honduras)), sequence (Q27743 whole entry, looked up): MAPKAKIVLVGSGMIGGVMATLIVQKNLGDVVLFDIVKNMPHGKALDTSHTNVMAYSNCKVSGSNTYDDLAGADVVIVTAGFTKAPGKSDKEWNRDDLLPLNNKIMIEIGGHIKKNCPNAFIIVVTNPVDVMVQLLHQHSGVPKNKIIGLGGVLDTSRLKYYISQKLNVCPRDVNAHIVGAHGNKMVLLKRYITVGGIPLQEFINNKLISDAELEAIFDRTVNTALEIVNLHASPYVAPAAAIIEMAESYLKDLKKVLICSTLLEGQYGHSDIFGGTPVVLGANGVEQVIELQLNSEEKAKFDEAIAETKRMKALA
Calcium-dependent protein kinase 4 (Plasmodium falciparum (isolate 3D7)), sequence (Q8IBS5 whole entry, looked up): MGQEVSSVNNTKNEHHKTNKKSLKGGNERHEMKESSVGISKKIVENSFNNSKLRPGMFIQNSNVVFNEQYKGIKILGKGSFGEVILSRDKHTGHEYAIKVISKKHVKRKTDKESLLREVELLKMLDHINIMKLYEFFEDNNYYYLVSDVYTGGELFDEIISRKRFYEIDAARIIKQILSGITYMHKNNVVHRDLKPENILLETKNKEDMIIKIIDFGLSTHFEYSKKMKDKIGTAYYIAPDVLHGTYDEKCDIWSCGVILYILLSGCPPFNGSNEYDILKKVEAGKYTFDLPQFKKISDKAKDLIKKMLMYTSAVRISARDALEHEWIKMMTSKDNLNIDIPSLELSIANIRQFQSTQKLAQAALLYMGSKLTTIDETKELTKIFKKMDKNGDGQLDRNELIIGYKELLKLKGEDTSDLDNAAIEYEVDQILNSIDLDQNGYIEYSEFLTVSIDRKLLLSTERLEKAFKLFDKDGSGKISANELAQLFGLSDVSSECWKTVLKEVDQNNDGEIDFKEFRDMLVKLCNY
Plasmodium falciparum protein kinase 6 (PK6, PF3D7_1337100), sequence (Q8IDW1 1-305): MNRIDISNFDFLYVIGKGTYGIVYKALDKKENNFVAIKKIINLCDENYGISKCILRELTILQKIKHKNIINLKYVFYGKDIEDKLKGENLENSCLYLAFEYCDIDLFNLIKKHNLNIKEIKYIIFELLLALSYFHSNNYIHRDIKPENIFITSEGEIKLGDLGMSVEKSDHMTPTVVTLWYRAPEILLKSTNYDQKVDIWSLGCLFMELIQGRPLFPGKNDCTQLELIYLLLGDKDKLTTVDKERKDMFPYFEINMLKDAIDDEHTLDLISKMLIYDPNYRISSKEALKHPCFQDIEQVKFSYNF
Protein kinase 7 (PK7), Plasmodium falciparum 3D7 (PF3D7_0213400), sequence (Q7YTF7 1-343): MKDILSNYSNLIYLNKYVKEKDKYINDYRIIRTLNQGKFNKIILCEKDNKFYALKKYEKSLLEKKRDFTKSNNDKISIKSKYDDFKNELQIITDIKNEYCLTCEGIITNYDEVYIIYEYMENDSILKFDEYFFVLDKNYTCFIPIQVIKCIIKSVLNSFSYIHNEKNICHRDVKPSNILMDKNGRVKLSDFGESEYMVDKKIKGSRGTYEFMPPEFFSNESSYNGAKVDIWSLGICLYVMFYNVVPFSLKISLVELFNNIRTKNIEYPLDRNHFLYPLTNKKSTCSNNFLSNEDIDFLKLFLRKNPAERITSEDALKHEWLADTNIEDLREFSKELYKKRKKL

Regarding `COc1ccccc1CNC(=O)c1nn(-c2ccc(Cl)cc2)c(=O)c2ccccc12`, the growth inhibition in assay [1] was 80% (active); in assay [4] it was 101% (active). Further, the inhibition was -2% in assay [2] and 6% in assay [3]. Also, the outcome in assay [5], in assay [6], in assay [7] and in assay [8] was inactive.
Turning to `CCN(CCCN1CCCCC1)c1cc(C)nc(Nc2cc(C)ccc2C)n1`, the growth inhibition in assay [1] is 42%; in assay [4] it was 93% (active). For the same compound, the inhibition in assay [2] is 34%; in assay [3], 2%. Moreover, the result in assay [5], in assay [6], in assay [7] and in assay [8] was inactive.
`CCCC(C)C(=O)N1CCOC(COCc2cccc(C(F)(F)F)c2)(c2ccc(Cl)cc2)C1` (configuration not stated): the values for the growth inhibition in assay [1] and in assay [4] were 91% (active) and 97% (active), respectively. The inhibition was 2% in assay [2] and 0% in assay [3]. Also, the result in assay [5], in assay [6], in assay [7] and in assay [8] was inactive.
With `FC(F)(F)c1ccc2nc(-c3cccc(-c4cccc(CNCCc5ccncc5)c4)c3)[nH]c2c1`, the results for the growth inhibition in assay [1] and in assay [4] were 97% (active) and 99% (active), respectively. Moreover, the figures for the inhibition in assay [2] and in assay [3] were 31% and -8%, respectively. For the same compound, the outcome in assay [5], in assay [6], in assay [7] and in assay [8] was inactive.
`CCCCCCn1c(Sc2ccc(C#N)c([N+](=O)[O-])c2)nnc1-c1ccc(OC)cc1`: the growth inhibition is 51% (active) in assay [1] and 95% (active) in assay [4]. Besides, the figures for the inhibition in assay [2] and in assay [3] were 19% and 2%, respectively. For the same compound, the outcome in assay [5], in assay [6], in assay [7] and in assay [8] was inactive.
With `CC(C)CCCC(C)NC[C@@H](O)[C@H](Cc1ccccc1)NC(=O)c1cc(N2CCCC2=O)cc(N(c2ccccc2)S(C)(=O)=O)c1` (some centres not stated), the growth inhibition is 97% (active) in assay [1] and 99% (active) in assay [4]. Also, the inhibition in assay [2] is 17%; in assay [3], -5%. For the same compound, the result in assay [5], in assay [6], in assay [7] and in assay [8] was inactive.
Turning to `Cc1cc(CNCC(CCNc2cc(=O)c3ccccc3[nH]2)NCc2cc(Br)cc(Br)c2)oc1C` (configuration not stated), the growth inhibition is 85% (active) in assay [1] and 98% (active) in assay [4]. The inhibition was 4% in assay [2] and 2% in assay [3]. In addition, the result in assay [5], in assay [6], in assay [7] and in assay [8] was inactive.
Take `O=C(NC1CCCCC1)N(Cc1ccc(-c2cccc(CNCc3ccc4c(c3)OCO4)c2)cc1)C1CCN(Cc2ccccc2)CC1`: the figures for the growth inhibition in assay [1] and in assay [4] were 72% (active) and 101% (active), respectively. Moreover, the results for the inhibition in assay [2] and in assay [3] were 23% and 4%, respectively. Also, the outcome in assay [5], in assay [6], in assay [7] and in assay [8] was inactive.
`c1ccc2ncc(CNCCCCCCCCNCc3cnc4ccccc4c3)cc2c1`: the growth inhibition in assay [1] is 4%; in assay [4] it was 88% (active). The inhibition in assay [2] is 8%; in assay [3], -3%. The result in assay [5], in assay [6], in assay [7] and in assay [8] was inactive.
As for `CCOCCCn1c(=N)c(C(=O)NCc2ccc(OC)cc2)cc2c(=O)n3cccc(C)c3nc21`, the growth inhibition in assay [1] was 46%; in assay [4], 99% (active). Besides, the values for the inhibition in assay [2] and in assay [3] were 24% and 2%, respectively. Also, the result in assay [5], in assay [6], in assay [7] and in assay [8] was inactive.
Regarding `CN(C)CCC(O)C=C(c1ccc(Cl)cc1)c1ccc(Cl)cc1` (configuration not stated), the growth inhibition in assay [1] is 85% (active); in assay [4] it was 93% (active). The inhibition in assay [2] is 33%; in assay [3], 1%. Moreover, the result in assay [5], in assay [6], in assay [7] and in assay [8] was inactive.
For the compound `CC(=O)C=C1CC(=O)N(C[C@@H](O)[C@H]2O[C@@H]3OC(C)(C)O[C@@H]3[C@H]2O)c2ccccc2N1`, the values for the growth inhibition in assay [1] and in assay [4] were 2% and 90% (active), respectively. In addition, the figures for the inhibition in assay [2] and in assay [3] were -8% and 3%, respectively. The outcome in assay [5], in assay [6], in assay [7] and in assay [8] was inactive.
As to `COCCN1CCC(C(=O)NCC(C)(C)c2nc(-c3ccc(Br)c(O)c3)c(-c3ccncc3)[nH]2)CC1`, the growth inhibition in assay [1] was 6%; in assay [4] it was 99% (active). In addition, the inhibition in assay [2] is -12%; in assay [3] it was 3%. For the same compound, the outcome in assay [5], in assay [6], in assay [7] and in assay [8] was inactive.
In the case of `COc1cc2nc(N3CCC(CNC(=O)c4ccc(-c5ccc(C#N)cc5C)cc4)CC3)nc(N)c2cc1OC`, the growth inhibition was 99% (active) in assay [1] and 101% (active) in assay [4]. Moreover, the figures for the inhibition in assay [2] and in assay [3] were 28% and -4%, respectively. Also, the result in assay [5], in assay [6], in assay [7] and in assay [8] was inactive.
As for `COc1cc2nc(NCCc3ccccc3)nc(NCc3cc(C)no3)c2cc1OC`, the growth inhibition is 100% (active) in assay [1] and 99% (active) in assay [4]. The inhibition was 5% in assay [2] and -3% in assay [3]. The result in assay [5], in assay [6], in assay [7] and in assay [8] was inactive.
As for `Cc1nnsc1C(=O)Nc1ccc(-c2ccc(-c3nc4ccccc4[nH]3)s2)cc1`, the growth inhibition is 38% in assay [1] and 92% (active) in assay [4]. For the same compound, the inhibition in assay [2] was 49%; in assay [3], 4%. Also, the result in assay [5], in assay [6], in assay [7] and in assay [8] was inactive.
With `CC(C)C(C(=O)Nc1ccc2c(c1)OCO2)c1ccc(Cl)cc1` (configuration not stated), the figures for the growth inhibition in assay [1] and in assay [4] were 89% (active) and 98% (active), respectively. For the same compound, the inhibition in assay [2] is 25%; in assay [3] it was -7%. In addition, the result in assay [5], in assay [6], in assay [7] and in assay [8] was inactive.
Regarding `COc1cccc(NC(=O)Nc2ccc(Nc3nc(C)cc(N(C)C)n3)cc2)c1`, the growth inhibition is 100% (active) in assay [1] and 101% (active) in assay [4]. In addition, the inhibition in assay [2] was 14%; in assay [3], 5%. The outcome in assay [5], in assay [6], in assay [7] and in assay [8] was inactive.
Take `COc1cc(NCCCNC(=O)c2cc3c(Cl)cc(Cl)cc3[nH]2)nc2ccccc12`: the growth inhibition in assay [1] and in assay [4] was 100% (active) in each case. The inhibition in assay [2] was 96% (active); in assay [3], -1%. Moreover, the result in assay [5], in assay [6], in assay [7] and in assay [8] was inactive.

The record behind these values is PubChem BioAssay.
